The nature of assay [1]: qHTS assay to identify small molecule agonists of H2AX (AID 1224845; active means well fitted activation curve with a large enough effect in the signal ratio in the repeat runs, not every such curve was filed as active; the % refers to the signal ratio; further: potency means the concentration at half of the fitted maximal effect). The procedure, abridged: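 Wild-type CHO-K1 cells, plated overnight, exposed 3hr at 37C to 15 concentrations (0.76% DMSO final). Lysed, then HTRF anti-pH2AX (S139) cryptate and anti-H2AX-d2 antibodies, 24 hr room temperature; 665/620 nm emission read.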
In general terms: Quantitative high-throughput screening tests each substance at several concentrations.

A short description of assay [2]: qHTS assay to identify small molecule antagonists of the estrogen related receptor (ERR) signaling pathway from Tox21 library (AID 1224848). Further: nearly all actives have a fitted effect of over 50% in size. Further: potency means the concentration at half of the fitted maximal effect. Summed up:
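Luminescent reporter read-out (ONE-Glo) from NTP's ERR cell line after 18 h treatment at 37 C with DMSO-dissolved Tox21 compounds; cells pre-plated 6 h beforehand at 2,000 per well.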

The nature of assay [3]: qHTS assay to identify small molecule agonists of the estrogen related receptor (ERR) signaling pathway from Tox21 library (AID 1224849; calls by dose curve; further: nearly all actives have a fitted effect of over 15% in size). The note with it: ERR reporter cell line, ONE-Glo luciferase, 18 h; at 92.4 µM (top of the series). Summed up:
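Screening used an NTP-provided ERR luciferase cell line. Compounds in DMSO were added 6 h after seeding and left 18 h at 37 C before a 30 min ONE-Glo step and luminescence reading.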

The nature of assay [4]: qHTS RealTime-Glo MT Cell Viability Assay in HepG2 cells - 24 hour (AID 1224867). Further: nearly all actives have a fitted effect of over 50% in size. Summed up:
(§1)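 Luminescence read-out: viable HepG2 cells reduce a prosubstrate to a NanoLuc substrate, giving a signal proportional to live cell number. Reads taken at 0, 8, 16, 24, 32 and 40 h of compound exposure at 37 C.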

Assay [5] in a line: qHTS RealTime-Glo MT Cell Viability Assay in HEK293 cells - 32 hour (AID 1224868). Further: top concentration of the series differs between compounds; nearly all actives have a fitted effect of over 50% in size. The procedure, abridged:
(§2)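 Nonlytic real-time viability readout: viable cells convert prosubstrate to NanoLuc substrate, giving luminescence proportional to live cell number. HEK293, 600 cells/well, compound added after 5 h, continuous culture at 37 C.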

Assay [6] is described as follows: A CellTox Green Cytotoxicity Assay to monitor cytotoxicity in HEK293 cells - 0 hour (AID 1224869). Further: nearly all actives have a fitted effect of over 50% in size. The procedure, abridged: (§3)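 Fluorescence intensity, read at 0, 8, 16, 24, 32 and 40 h of compound treatment, reflected dye binding to DNA of dead HEK293 cells; compounds (23 nL, DMSO) were added 5 h after plating cells with reagent.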
Assay [7] is described as follows: A CellTox Green Cytotoxicity Assay to monitor cytotoxicity in HEK293 cells - 40 hour (AID 1224871). Further: nearly all actives have a fitted effect of over 45% in size. Further: potency means the concentration at half of the fitted maximal effect. Summed up:
as §3

Assay [8] is described as follows: qHTS RealTime-Glo MT Cell Viability Assay in HEK293 cells - 16 hour (AID 1224872). Summed up: as §2
A short description of assay [9]: qHTS RealTime-Glo MT Cell Viability Assay in HepG2 cells - 8 hour (AID 1224873). Further: nearly all actives have a fitted effect of over 55% in size. Summed up:
(§4)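 HepG2 cells (600/well) mixed with RealTime-Glo MT reagent, settled 5 h at 37 C/5% CO2 before compound addition. Nonlytic NanoLuc luminescence from viable-cell prosubstrate reduction read repeatedly during 40 h treatment at 37 C.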

The nature of assay [10]: qHTS RealTime-Glo MT Cell Viability Assay in HEK293 cells - 40 hour (AID 1224874). Further: nearly all actives have a fitted effect of over 50% in size. Further: potency means the concentration at half of the fitted maximal effect. The note with it: RealTime-Glo luminescence; max response: stronger effect = lower value. The procedure, abridged: (§5)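 Viable HEK293 cells reduce a cell-permeant prosubstrate; the product diffuses out and is consumed by NanoLuc in the medium to give light. Compounds went in after a 5 h incubation and plates were read over the treatment course.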

Assay [11] in a line: A CellTox Green Cytotoxicity Assay to monitor cytotoxicity in HEK293 cells - 24 hour (AID 1224875). Further: nearly all actives have a fitted effect of over 45% in size. Summed up: as §3
A short description of assay [12]: A CellTox Green Cytotoxicity Assay to monitor cytotoxicity in HepG2 cells - 16 hour (AID 1224876). Further: nearly all actives have a fitted effect of over 45% in size. The procedure, abridged:
(§6)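 Using 1536-well format, dye-containing HepG2 suspension was seeded, allowed 5 h at 37 C/5% CO2, dosed by pintool with compounds, positive and negative controls, and imaged for fluorescence across 40 h.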

Assay [13] can be described thus: qHTS RealTime-Glo MT Cell Viability Assay in HepG2 cells - 32 hour (AID 1224877). Further: nearly all actives have a fitted effect of over 55% in size. The procedure, abridged:
as §1

A short description of assay [14]: A CellTox Green Cytotoxicity Assay to monitor cytotoxicity in HepG2 cells - 24 hour (AID 1224878). Further: nearly all actives have a fitted effect of over 45% in size. Summed up: as §6
A short description of assay [15]: A CellTox Green Cytotoxicity Assay to monitor cytotoxicity in HepG2 cells - 40 hour (AID 1224879). Further: nearly all actives have a fitted effect of over 40% in size. The procedure, abridged: as §6
Assay [16] is described as follows: qHTS RealTime-Glo MT Cell Viability Assay in HEK293 cells - 0 hour (AID 1224880). The procedure, abridged:
as §5

Assay [17] is described as follows: qHTS assay to identify small molecule agonists of the hypoxia (HIF-1) signaling pathway - cell viability counter screen (AID 1224844; calls by dose curve; further: nearly all actives have a fitted effect of over 50% in size). Summed up: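 Cells (HRE-bla ME-180, 2,000 per well) sat 5 hrs at 37C, got compound for 17 hrs, were read for CCF4-AM FRET, and were finally lysed with CellTiter-Glo for a 30 min room-temperature luminescence read.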
A short description of assay [18]: qHTS RealTime-Glo MT Cell Viability Assay in HepG2 cells - 40 hour (AID 1224870). Further: nearly all actives have a fitted effect of over 50% in size. The procedure, abridged: as §4
Assay [19] can be described thus: qHTS assay to identify small molecule agonists of the hypoxia (HIF-1) signaling pathway (AID 1224846; active means well fitted activation curve with a large enough effect in the signal ratio in the repeat runs, not every such curve was filed as active; the % refers to the signal ratio). The procedure, abridged:
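A low-serum medium (0.5% dialyzed FBS) holding 2,000 HRE-bla ME-180 cells per well is preincubated for 5 hrs, dosed with compounds by pintool, and kept a further 17 hrs at 37C, 5% CO2 before CCF4-AM FRET detection of beta-lactamase.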

Assay [20] is described as follows: qHTS assay to identify small molecule agonists of H2AX - cell viability counter screen (AID 1224847; calls by dose curve; further: top concentration of the series differs between compounds; nearly all actives have a fitted effect of over 30% in size). The procedure, abridged:
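For this counter screen, overnight-attached CHO-K1 cells received test compounds (15 concentrations, 0.76% DMSO final); 3 hr later at 37C, CellTiter-Glo reagent was added and luminescence recorded after 30 min at room temperature.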

“And” between values parts separate entries of the source, which are not always exact repeats. Equal values may be shown once. Values without a mark were called inactive. Inconclusive results are not listed. The source made the active and inactive calls. Unless noted, the call rests on the fitted dose curve; in most records, active means well fitted curve in the direction sought with a large enough effect in the repeat runs; inconclusive means weak or mixed curves; inactive means no such curve, though single readings can be large; an effect the other way counts as inactive or inconclusive.
On the % scale 0 is the no-effect control and ±100 the full control effect.

Regarding `CC(C)(c1cc(Cl)c(O)c(Cl)c1)c1cc(Cl)c(O)c(Cl)c1`, the Potency entry in assay [1], in assay [2], in assay [4], in assay [5], in assay [6] and in assay [7] was “inactive” throughout. Further, the Potency entry in assay [8], in [9], in [11], in assay [12], in assay [13] and in assay [14] was “inactive” each time. The Potency entry in assay [15] and in assay [16] was “inactive” in each case. Further, the activity change, positive = activation in [3] is -0.444% and -2.89%. In addition, the max response in assay [10] is -12.2% and -31.9%.
As to `CCOC(=S)S`, the Potency in assay [1] is 28.4 µM (active); in assay [2], 73 µM (active). Also, the activity change, positive = activation in assay [3] is -20.1% and -29.8%. The Potency entry in assay [4], in [5], in assay [6], in assay [7], in assay [8] and in assay [9] was “inactive” throughout. The Potency entry in [11], in [12], in assay [13], in assay [15] and in assay [16] was “inactive” in each case. In [10], the max response was 6.71% and 5.31%.
Turning to `COP(=S)(OC)Oc1cc(Cl)c(Cl)cc1Cl`, the Potency result in assay [17], in assay [1], in [4], in assay [5], in assay [18] and in [7] was “inactive” in each case. Moreover, the Potency result in [8], in assay [9], in [12], in [13], in assay [14] and in assay [15] was “inactive” each time. Further, in assay [16], the Potency entry is “inactive”. The max response in assay [10] is -10.5% and -1.54%.
Consider `CCC(C)(c1ccc(O)cc1)c1ccc(O)cc1`, for which the Potency result in assay [17], in assay [20], in assay [4], in assay [6], in assay [7] and in assay [9] was “inactive” each time. Besides, the Potency result in assay [11], in assay [12], in assay [13], in assay [14], in assay [15] and in assay [16] was “inactive” each time. Moreover, the outcome in [19] was inactive. Besides, the Potency in assay [2] is 54.5 µM (active); in [10], 24.5 µM (active) and 43.6 µM (active). The activity change, positive = activation in assay [3] was -28.1% and -37.5%.
For `Nc1c(Cl)cc([N+](=O)[O-])cc1Cl`, the Potency result in assay [17], in assay [1], in [4], in assay [5], in [6] and in [18] was “inactive” each time. Also, the Potency result in [7], in [8], in assay [9], in assay [12], in assay [13] and in assay [14] was “inactive” throughout. Moreover, the Potency entry in assay [15] and in [16] was “inactive” in each case. For the same compound, in assay [2], the Potency was 30.8 µM (active) and 24.3 µM (active). The activity change, positive = activation in [3] is -38.6% and -54.4%. In addition, the max response in assay [10] is -14.9%.
In the case of `C#C[C@]1(O)CC[C@H]2[C@@H]3CCC4=CC(=O)CC[C@]4(C)[C@H]3CC[C@@]21C`, the Potency entry in [17], in assay [1], in assay [4], in assay [5], in assay [6] and in assay [18] was “inactive” throughout. The Potency entry in assay [8], in assay [9], in assay [12], in [13], in assay [14] and in assay [16] was “inactive” throughout. Further, the Potency in assay [7] was 49 µM (active). Moreover, the max response in assay [10] was -4.36% and -16.3%.

(Values after PubChem BioAssay (Tox21).)
